# Test results published in PubChem BioAssay (NCATS).
# “And” between values parts separate entries of the source, which are not always exact repeats. Equal values may be shown once. Records with an inconclusive call do not appear. Where a call stands in place of a potency, no number is given. A structure can be active in one record and inactive in another. A number with no mark means an inactive call. The source made the active and inactive calls. Calls come from the whole dose curve; as a rule, active = well fitted curve in the direction sought with a large enough effect; inconclusive = small, poorly fitted or top-dose-only effect, or another doubt; inactive = no such curve, though single readings can be large; an effect the other way counts as inactive or inconclusive.
# Tests used:
# TAB109 = assay: qHTS profiling for inhibitors of Plasmodium falciparum proliferation (AID 504749); note: nearly all actives have a fitted effect of over 60% in size; note: potency is the fitted concentration of half-maximal effect; conditions: P. falciparum in erythrocytes, SYBR Green DNA, 72 h; series mostly up to 28.7 µM
# Summary of the method: (§1)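 Quantitative HTS: compounds pinned into medium, infected erythrocytes added (0.3% parasitemia, 2.5% hematocrit), 72 h culture at 37 C under 5% CO2. Saponin/Triton lysis with SYBR Green I, overnight RT, then fluorescence read.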
# TAB113 = assay: as above; conditions: P. falciparum in erythrocytes, SYBR Green DNA, 72 h; series mostly up to 28.7 µM
# Summary of the method: as §1
# TAB165 = assay: as above; conditions: P. falciparum in erythrocytes, SYBR Green DNA, 72 h; series mostly up to 28.7 µM
# Summary of the method: as §1
# W2 = assay: as above; conditions: P. falciparum in erythrocytes, SYBR Green DNA, 72 h; series mostly up to 28.7 µM
# Summary of the method: as §1
# CRL-7250 = normal cell line; assay: Cytotoxic Profiling of Annotated Libraries Using Quantitative High-Throughput Screening (AID 1296008); conditions: Five cell lines viability, CellTiter-Glo ATP luminescence, 48-72 h; max response: active compounds read low; note: nearly all actives have a fitted effect of over 60% in size; note: potency is the fitted concentration of half-maximal effect
# Summary of the method: (§2)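 Compounds were pin-transferred onto cells and incubated 48 or 72 hr at 37 degree Celsius, 95% humidity. CellTiter-Glo was added, plates sat 10 min at room temperature, then ATP-coupled luminescence was imaged as the viability read-out.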
# HEK293 = assay: as above; conditions: Five cell lines viability, CellTiter-Glo ATP luminescence, 48-72 h; max response: active compounds read low
# Summary of the method: as §2
# HaCat [1] = assay: as above; conditions: Five cell lines viability, CellTiter-Glo ATP luminescence, 48-72 h; max response: active compounds read low
# Summary of the method: as §2
# KB-3-1 = assay: as above; conditions: Five cell lines viability, CellTiter-Glo ATP luminescence, 48-72 h; max response: active compounds read low
# Summary of the method: as §2
# NIH3T3 [2] = assay: as above; conditions: Five cell lines viability, CellTiter-Glo ATP luminescence, 48-72 h; max response: active compounds read low
# Summary of the method: as §2
# HACAT [3] = assay: qHTS assay to identify novel small-molecules to repurpose for Merkel cell carcinoma treatment (AID 1296009); conditions: MCC and control cell lines, CellTiter-Glo viability, 72 h; at 44.8 µM (top of the series) unless noted; note: nearly all actives have a fitted effect of over 60% in size
# Summary of the method: (§3)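 Viability readout: ATP luminescence (CellTiter-Glo) after 72 hr drug exposure at 37 degree celsius. Dose-response format was 8 points for NPC and 11 points for MIPE; data normalized to in-plate controls.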
# HEK293T = assay: as above; conditions: MCC and control cell lines, CellTiter-Glo viability, 72 h; at 44.8 µM (top of the series) unless noted
# Summary of the method: as §3
# MCC-13 = assay: as above; conditions: MCC and control cell lines, CellTiter-Glo viability, 72 h; series mostly up to 46 µM
# Summary of the method: as §3
# MCC-26 = assay: as above; conditions: MCC and control cell lines, CellTiter-Glo viability, 72 h; series mostly up to 46 µM
# Summary of the method: as §3
# MKL-1 = assay: as above; conditions: MCC and control cell lines, CellTiter-Glo viability, 72 h; series mostly up to 46 µM
# Summary of the method: as §3
# MKL-2 = assay: as above; conditions: MCC and control cell lines, CellTiter-Glo viability, 72 h; series mostly up to 46 µM
# Summary of the method: as §3
# NIH3T3 [4] = assay: as above; conditions: MCC and control cell lines, CellTiter-Glo viability, 72 h; at 44.8 µM (top of the series) unless noted
# Summary of the method: as §3
# UISO = assay: as above; conditions: MCC and control cell lines, CellTiter-Glo viability, 72 h; series mostly up to 46 µM
# Summary of the method: as §3
# WaGa = assay: as above; conditions: MCC and control cell lines, CellTiter-Glo viability, 72 h; series mostly up to 46 µM
# Summary of the method: as §3
# C33A = assay: Primary qHTS to identify gynecologic anti-cancer compounds using libraries of approved drugs and bioactive compounds (AID 1345084); conditions: Gynecologic cancer cell panel viability, ATPlite luminescence, 48 h; series mostly up to 57.5 µM; note: nearly all actives have a fitted effect of over 55% in size
# Summary of the method: (§4)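 ATP-based viability (ATPlite), 1,000 cells/well, 16 h pre-incubation, 48 h compound at 37 C, 5% CO2, 15 min RT before read.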
# CAOV3 = assay: as above; conditions: Gynecologic cancer cell panel viability, ATPlite luminescence, 48 h; series mostly up to 57.5 µM
# Summary of the method: as §4
structure (smiles),measurement,setting,value
Cc1ncc([N+](=O)[O-])n1CC(C)O (stereo unspecified),Potency,TAB109,inactive
same,Potency,TAB113,inactive
same,Potency,TAB165,inactive
same,Potency,W2,inactive
same,max response,CRL-7250,-19.5%
same,outcome,CRL-7250,inactive
same,max response,HEK293,3.63%
same,outcome,HEK293,inactive
same,max response,HaCat [1],-8.77%
same,outcome,HaCat [1],inactive
same,max response,KB-3-1,2.22% and 6.66%
same,max response,NIH3T3 [2],2.47%
same,outcome,NIH3T3 [2],inactive
same,outcome,HACAT [3],inactive
same,outcome,HEK293T,inactive
same,Potency,MCC-13,inactive
same,Potency,MCC-26,inactive
same,Potency,MKL-1,inactive
same,Potency,MKL-2,inactive
same,outcome,NIH3T3 [4],inactive
same,Potency,UISO,inactive
same,Potency,WaGa,inactive
same,Potency,C33A,inactive
CN(C)[C@@H](CCOc1cccc2ccccc12)c1ccccc1,max response,CRL-7250,-9.42%
same,outcome,CRL-7250,inactive
same,max response,HaCat [1],4.48%
same,outcome,HaCat [1],inactive
same,max response,NIH3T3 [2],-1.45% and -13.3%
same,outcome,HACAT [3],inactive
same,Potency,MCC-13,inactive
same,Potency,MCC-26,inactive
same,Potency,MKL-1,inactive
same,Potency,UISO,inactive
same,Potency,C33A,inactive
same,Potency,CAOV3,inactive
Cn1c(NCCN(CCO)CCCc2ccc([N+](=O)[O-])cc2)cc(=O)n(C)c1=O,Potency,TAB109,inactive
same,Potency,TAB113,inactive
same,Potency,TAB165,inactive
same,max response,CRL-7250,-8.35%
same,outcome,CRL-7250,inactive
same,outcome,HEK293,inactive
same,max response,HaCat [1],0.714%
same,outcome,HaCat [1],inactive
same,max response,NIH3T3 [2],4.21% and -8.98%
same,outcome,HACAT [3],inactive
same,outcome,HEK293T,inactive
same,Potency,MCC-13,inactive
same,Potency,MCC-26,inactive
same,Potency,MKL-1,inactive
same,Potency,MKL-2,inactive
same,Potency,UISO,inactive
same,Potency,WaGa,inactive
same,Potency,C33A,inactive
O=C(NC(Cc1cc(=O)[nH]c2ccccc12)C(=O)O)c1ccc(Cl)cc1 (stereo unspecified),Potency,TAB109,inactive
same,Potency,TAB113,inactive
same,Potency,TAB165,inactive
same,Potency,W2,inactive
same,max response,CRL-7250,-2.81%
same,outcome,CRL-7250,inactive
same,max response,HEK293,-6.76% and -6.81%
same,max response,HaCat [1],-8.32%
same,outcome,HaCat [1],inactive
same,max response,KB-3-1,9.29%
same,outcome,KB-3-1,inactive
same,outcome,NIH3T3 [2],inactive
same,outcome,HACAT [3],inactive
same,Potency,MCC-13,inactive
same,Potency,MCC-26,inactive
same,Potency,MKL-1,inactive
same,Potency,MKL-2,inactive
same,outcome,NIH3T3 [4],inactive
same,Potency,UISO,inactive
same,Potency,WaGa,inactive
same,Potency,C33A,inactive
same,Potency,CAOV3,inactive
CCC[C@@H]1C[C@@H](C(=O)N[C@@H]([C@H]2O[C@H](SC)[C@H](O)[C@@H](O)[C@H]2O)[C@@H](C)O)N(C)C1,Potency,TAB113,inactive
same,Potency,W2,0.338 µM (active)
same,max response,CRL-7250,-16.2%
same,outcome,CRL-7250,inactive
same,max response,HEK293,-5.82% and -16.1%
same,max response,HaCat [1],-11.9% and -14%
same,max response,NIH3T3 [2],-4.88% and -7.89%
same,Potency,MCC-13,inactive
same,Potency,MCC-26,inactive
same,Potency,MKL-1,inactive
same,Potency,MKL-2,inactive
same,Potency,UISO,inactive
same,Potency,WaGa,inactive
same,Potency,C33A,inactive
Cc1cc2c(s1)Nc1ccccc1N=C2N1CCN(C)CC1,Potency,TAB109,inactive
same,Potency,TAB113,inactive
same,Potency,TAB165,inactive
same,outcome,CRL-7250,inactive
same,max response,HEK293,0.773%
same,outcome,HEK293,inactive
same,max response,HaCat [1],-13.9%
same,outcome,HaCat [1],inactive
same,max response,KB-3-1,7.18% and 6.8%
same,outcome,KB-3-1,inactive
same,outcome,NIH3T3 [2],inactive
same,outcome,HACAT [3],inactive
same,outcome,HEK293T,inactive
same,Potency,MCC-13,inactive
same,Potency,MCC-26,inactive
same,Potency,MKL-1,inactive
same,Potency,MKL-2,inactive
same,outcome,NIH3T3 [4],inactive
same,Potency,UISO,inactive
same,Potency,WaGa,inactive
same,Potency,C33A,inactive
CCC1=C(C)CN(C(=O)NCCc2ccc(S(=O)(=O)NC(=O)NC3CCC(C)CC3)cc2)C1=O (stereo unspecified),Potency,TAB109,inactive
same,Potency,TAB113,inactive
same,Potency,TAB165,inactive
same,Potency,W2,inactive
same,max response,CRL-7250,0.534% and 4.01%
same,outcome,CRL-7250,inactive
same,outcome,HEK293,inactive
same,outcome,HaCat [1],inactive
same,max response,KB-3-1,-10.1% and -9.63%
same,max response,NIH3T3 [2],0.91%
same,outcome,NIH3T3 [2],inactive
same,outcome,HACAT [3],inactive
same,outcome,HEK293T,inactive
same,Potency,MCC-13,inactive
same,Potency,MCC-26,inactive
same,Potency,MKL-1,inactive
same,Potency,MKL-2,inactive
same,outcome,NIH3T3 [4],inactive
same,Potency,UISO,inactive
same,Potency,WaGa,inactive
same,Potency,C33A,inactive
Cc1cccc(CN2CCN(C(c3ccccc3)c3ccc(Cl)cc3)CC2)c1 (stereo unspecified),max response,CRL-7250,-2.17%
same,outcome,CRL-7250,inactive
same,outcome,HaCat [1],inactive
same,max response,KB-3-1,8.45% and -5.16%
same,max response,NIH3T3 [2],3.98% and 1.14%
same,outcome,HACAT [3],inactive
same,Potency,MCC-13,inactive
same,Potency,MCC-26,inactive
same,Potency,MKL-1,inactive
same,Potency,MKL-2,inactive
same,Potency,UISO,inactive
same,Potency,WaGa,inactive
same,Potency,C33A,inactive
same,Potency,CAOV3,inactive
CCCS(=O)c1ccc2nc(NC(=O)OC)[nH]c2c1 (stereo unspecified),Potency,CRL-7250,21.1 µM (active)
same,max response,CRL-7250,-27.5%
same,Potency,HEK293,23.7 µM (active)
same,max response,NIH3T3 [2],-29.9%
same,Potency,MCC-13,inactive
same,Potency,MCC-26,inactive
same,Potency,MKL-1,inactive
same,Potency,C33A,inactive
same,Potency,CAOV3,inactive
COc1cc(C(C)=O)ccc1OCCCN1CCC(c2noc3cc(F)ccc23)CC1,max response,CRL-7250,-1.04%
same,outcome,CRL-7250,inactive
same,max response,HEK293,-12.6%
same,outcome,HaCat [1],inactive
same,outcome,KB-3-1,inactive
same,max response,NIH3T3 [2],-2.71%
same,outcome,NIH3T3 [2],inactive
same,outcome,HACAT [3],inactive
same,Potency,MCC-13,inactive
same,Potency,MCC-26,inactive
same,Potency,MKL-1,inactive
same,outcome,NIH3T3 [4],inactive
same,Potency,UISO,inactive
same,Potency,WaGa,inactive
same,Potency,C33A,inactive
COC(=O)N[C@H](C(=O)N[C@@H](Cc1ccccc1)[C@@H](O)CN(Cc1ccc(-c2ccccn2)cc1)NC(=O)[C@@H](NC(=O)OC)C(C)(C)C)C(C)(C)C,max response,CRL-7250,-0.779%
same,max response,HEK293,-5.2%
same,outcome,HEK293,inactive
same,max response,HaCat [1],-5.76%
same,outcome,HaCat [1],inactive
same,max response,KB-3-1,5.51% and -5.77%
same,max response,NIH3T3 [2],0.751% and -1.44%
same,outcome,HACAT [3],inactive
same,outcome,HEK293T,inactive
same,Potency,MCC-13,inactive
same,Potency,MCC-26,inactive
same,Potency,MKL-1,inactive
same,Potency,MKL-2,inactive
same,Potency,UISO,inactive
same,Potency,WaGa,inactive
same,Potency,C33A,inactive
same,Potency,CAOV3,inactive
